Measurements as given in article PMC5540273 (PLoS ONE, 2017).

Assays:
Conditions in all cases: concentration: 1 μM, replicates: in singlicate; n = 1
TLK1 = test system: TLK1
TLK2 = test system: TLK2
TNIK = test system: TNIK
TNK1 = test system: TNK1
TNK2 = test system: TNK2
TNNI3K = test system: TNNI3K
TRKA = test system: T1, TRKA
T1 construct: gene NTRK1

TRKB = test system: TRKB
TRKC = test system: T2, TRKC
T2 construct: gene NTRK3

TRPM6 = test system: TRPM6
TSSK1B = test system: TSSK1B
TSSK3 = test system: TSSK3
TTK = test system: TTK
TXK = test system: TXK
[1] = test system: TYK2(JH1domain-catalytic)
[2] = test system: TYK2(JH2domain-pseudokinase)
TYRO3 = test system: TYRO3
ULK1 = test system: ULK1
ULK2 = test system: ULK2
ULK3 = test system: ULK3
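Note: KINOMEscan kinase panel screen.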

| Compound | %Inh (TLK1) | %Inh (TLK2) | %Inh (TNIK) | %Inh (TNK1) | %Inh (TNK2) | %Inh (TNNI3K) | %Inh (TRKA) | %Inh (TRKB) | %Inh (TRKC) | %Inh (TRPM6) | %Inh (TSSK1B) | %Inh (TSSK3) | %Inh (TTK) | %Inh (TXK) | %Inh [1] | %Inh [2] | %Inh (TYRO3) | %Inh (ULK1) | %Inh (ULK2) | %Inh (ULK3) |
| --- | --- | --- | --- | --- | --- | --- | --- | --- | --- | --- | --- | --- | --- | --- | --- | --- | --- | --- | --- | --- |
| Fc1ccc(-c2nc3n(c2-c2ccncc2)CCS3)cc1 [GI98581] | 0% | 0% | 18% | 0% | 11% | 2% | 11% | 0% | 17% | 23% | 0% | 22% | 0% | 0% | 8% | 11% | 0% | 2% | 0% | 0% |
| COc1ccc(Nc2nccc(NCCNC(=O)Nc3cc(C)ccc3C)n2)cc1 [GSK1379899] | 0% | 0% | 0% | 0% | 0% | 0% | 3% | 0% | 7% | 0% | 0% | 7% | 0% | 15% | 17% | 0% | 0% | 28% | 0% | 0% |
| Cc1ccc(NC(=O)Nc2ccccc2)cc1-c1ccc(C(=O)Nc2ccncc2)cc1 [GSK1398471] | 19% | 4% | 0% | 18% | 13% | 49% | 23% | 0% | 0% | 27% | 0% | 0% | 2% | 0% | 0% | 0% | 15% | 12% | 0% | 7% |
| COc1ccc(CSc2nnc(-c3ccc4ncsc4c3)o2)cc1C(F)(F)F | 0% | 7% | 0% | 0% | 0% | 0% | 0% | 0% | 13% | 0% | 0% | 0% | 13% | 0% | 0% | 0% | 0% | 0% | 0% | 0% |
| Nc1ncnc2occ(-c3ccc4c(c3)CCN4C(=O)Cc3cc(F)ccc3F)c12 [GSK2645446] | 0% | 0% | 0% | 0% | 0% | 0% | 9% | 0% | 0% | 0% | 0% | 4% | 0% | 0% | 2% | 3% | 0% | 0% | 0% | 0% |
| COC(=O)C(NC(=O)NC1CCN(c2ccnc(Nc3ccc(F)cc3)n2)C1)c1ccccc1 (stereo not drawn) [GSK1379712] | 14% | 6% | 17% | 0% | 0% | 24% | 51% | 6% | 29% | 44% | 14% | 23% | 3% | 0% | 13% | 22% | 0% | 0% | 3% | 4% |
| O=C(Nc1n[nH]c2cc(-c3ccsc3)ccc12)C1CC1 [SB-732932] | 0% | 0% | 61% | 0% | 8% | 0% | 87% | 39% | 38% | 0% | 13% | 27% | 35% | 5% | 9% | 0% | 14% | 21% | 6% | 32% |
| COc1ccc(CSc2nnc(-c3ccc4c(c3)CCO4)o2)cc1 | 0% | 0% | 0% | 0% | 0% | 0% | 0% | 0% | 0% | 0% | 0% | 0% | 0% | 0% | 0% | 0% | 0% | 0% | 0% | 0% |
| FC(F)(F)c1ccccc1-c1cc(-c2c[nH]nc2-c2ccccn2)ccn1 [GW679396] | 0% | 0% | 18% | 1% | 0% | 0% | 39% | 0% | 0% | 3% | 1% | 4% | 0% | 0% | 0% | 0% | 13% | 0% | 0% | 0% |
| CNCc1ccc2nc(NC(=O)c3ccc(C(C)(C)C)cc3)cn2c1 | 0% | 0% | 8% | 0% | 1% | 6% | 39% | 58% | 28% | 1% | 0% | 0% | 0% | 8% | 0% | 24% | 0% | 20% | 15% | 58% |
| CCn1c(-c2c(N)noc2C)nc2cnccc21 [SB-737856] | 0% | 0% | 0% | 0% | 22% | 6% | 0% | 0% | 0% | 0% | 19% | 3% | 0% | 31% | 0% | 21% | 12% | 18% | 7% | 16% |
| CNc1nc(-c2ccc3c(N)n[nH]c3c2)cc(N2C[C@@H](C(=O)NC3CCCCC3)OC[C@H]2C)n1 [GSK2375584] | 17% | 5% | 8% | 13% | 17% | 2% | 11% | 0% | 0% | 0% | 0% | 23% | 7% | 0% | 0% | 12% | 0% | 0% | 0% | 0% |
| COc1ccc2cc(-c3nc(-c4ccccc4C(C)C)[nH]c3-c3ccncc3)ccc2c1 [SB-660566] | 0% | 0% | 0% | 32% | 14% | 15% | 0% | 13% | 1% | 18% | 54% | 31% | 0% | 35% | 7% | 27% | 0% | 19% | 0% | 14% |
| COc1nccc(-c2c(-c3ccc(F)cc3)ncn2CCCN2CCOCC2)n1 [SB-282852] | 26% | 0% | 0% | 0% | 0% | 0% | 61% | 56% | 13% | 0% | 0% | 50% | 0% | 6% | 13% | 25% | 0% | 0% | 33% | 12% |
| Cc1ccc(NC(=O)Nc2ccc(Cl)c(C(F)(F)F)c2)cc1-c1ccc(C(=O)Nc2ccncc2)cc1 [GSK1398470] | 20% | 8% | 9% | 20% | 10% | 64% | 11% | 0% | 0% | 6% | 0% | 9% | 32% | 0% | 0% | 0% | 0% | 44% | 0% | 51% |
| Fc1ccc(-c2nc[nH]c2-c2ccncc2)cc1 [SB-217360] | 0% | 0% | 51% | 0% | 0% | 0% | 0% | 0% | 4% | 6% | 0% | 0% | 0% | 0% | 2% | 22% | 0% | 20% | 27% | 16% |
| CN1c2ccc(-c3ccc(C(N)=O)cc3)cc2-c2[nH]ncc2S1(=O)=O | 36% | 0% | 45% | 24% | 0% | 0% | 0% | 0% | 0% | 13% | 0% | 0% | 5% | 0% | 45% | 83% | 0% | 0% | 9% | 6% |
| O=c1cc(N2CCOCC2)nc2n(Cc3ccccc3F)ccn12 [GSK2297428] | 0% | 0% | 0% | 0% | 4% | 0% | 0% | 0% | 0% | 0% | 0% | 13% | 0% | 0% | 0% | 0% | 0% | 0% | 0% | 0% |
| Cc1ccccc1Cn1ccn2c(=O)cc(N3CCOCC3)nc12 [GSK2269905] | 0% | 0% | 0% | 6% | 32% | 4% | 0% | 0% | 0% | 2% | 10% | 0% | 5% | 7% | 0% | 0% | 0% | 16% | 0% | 9% |
| Cc1nccc(-c2c(-c3ccc(F)cc3)ncn2CCCN2CCOCC2)n1.Cl [SB-282975] | 0% | 0% | 0% | 37% | 26% | 0% | 0% | 0% | 16% | 0% | 3% | 43% | 0% | 31% | 42% | 28% | 14% | 9% | 26% | 20% |
| Cc1cccc2c(-c3ccncn3)c(-c3ccc(F)cc3)nn12 [GW515532] | 6% | 0% | 8% | 0% | 0% | 0% | 2% | 0% | 7% | 0% | 16% | 0% | 14% | 12% | 30% | 24% | 0% | 19% | 0% | 10% |
